Experimental data published in PubChem BioAssay (NCATS).
“And” between values parts separate entries of the source, which are not always exact repeats. Identical values can stand only once. Records with an inconclusive call do not appear. The source made the active and inactive calls. Unless noted, calls follow the shape of the dose curve; as a rule, active = well fitted curve in the direction sought with a large enough effect; inconclusive = small, poorly fitted or top-dose-only effect, or another doubt; inactive = no such curve, though single readings can be large; an effect the other way counts as inactive or inconclusive.

Key:
[1] = AP1 Signaling Pathway (AID 357; active = well fitted curve in either direction with a large enough effect, not every such curve was filed as active;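 also: ME-180 reporter cells stimulated with EGF at its EC50 level; % is scaled to controls: 0 for no effect and ±100 for the full control effect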); conditions: ME-180 AP-1-bla reporter, EGF-induced, beta-lactamase ratio, 5 h; at 38 µM (top of the series)
Procedure, shortened: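 Titration-series screen for positive or negative modulators of EC50 EGF-induced signaling in ME-180 cells carrying an AP-1-driven beta-lactamase reporter. After 5 hours at 37 degrees Celsius, CCF4 460nm/530nm emission ratio gave %Activity; AC50 values derived.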

[2] = NFAT Signaling Pathway (AID 444; active = well fitted curve in either direction with a large enough effect, not every such curve was filed as active;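 also: carbachol stimulus at about its EC50 of 1 µM final; % is scaled to controls: 0 for no effect and ±100 for the full control effect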); conditions: Jurkat NFAT-bla M1, carbachol, beta-lactamase ratio, 5 h; at 38 µM (top of the series)
Procedure, shortened: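 Jurkat cells with NFAT-driven β-lactamase reporter and co-expressed M1 receptor, stimulated with carbachol (final 1 uM, ~EC50), compound titration, 5 h at 37 °C. CCF4 loaded 1 h at RT; 460/530 nm ratio gave %activity and AC50.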

[3] = Stat Signaling Pathway (AID 446; active = well fitted curve in either direction with a large enough effect, not every such curve was filed as active;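 also: ME-180 cervical cancer cells given 40 pM IL-6 alongside compound; SIE-controlled beta-lactamase reporter measured as 460/530 nm FRET emission ratio; % is scaled to controls: 0 for no effect and ±100 for the full control effect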); conditions: ME-180 SIE beta-lactamase reporter, IL-6 stimulated, 5 h; at 38 µM (top of the series)
Procedure, shortened: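 ME-180 cells carrying a SIE-driven beta-lactamase reporter are stimulated with 40 pM IL-6 for 5 h at 37C in the presence of compound. The 460/530 nm FRET substrate ratio is read after 2.5 h at RT. Data are normalised to 300 pM IL-6 and to 125 nM JAK inhibitor controls.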

[4] = target: Cytochrome P450 2C9 (Homo sapiens) (UniProt P11712); assay: qHTS Assay for Inhibitors and Substrates of Cytochrome P450 2C9 (AID 883); conditions: recombinant CYP2C9, luciferin-H luminescence, 60 min; series mostly up to 57.1 µM; also: potency is read from the fitted curve at half-maximal effect; nearly all actives have a fitted effect of over 60% in size
Cytochrome P450 2C9 (Homo sapiens), sequence (P11712 whole entry, looked up): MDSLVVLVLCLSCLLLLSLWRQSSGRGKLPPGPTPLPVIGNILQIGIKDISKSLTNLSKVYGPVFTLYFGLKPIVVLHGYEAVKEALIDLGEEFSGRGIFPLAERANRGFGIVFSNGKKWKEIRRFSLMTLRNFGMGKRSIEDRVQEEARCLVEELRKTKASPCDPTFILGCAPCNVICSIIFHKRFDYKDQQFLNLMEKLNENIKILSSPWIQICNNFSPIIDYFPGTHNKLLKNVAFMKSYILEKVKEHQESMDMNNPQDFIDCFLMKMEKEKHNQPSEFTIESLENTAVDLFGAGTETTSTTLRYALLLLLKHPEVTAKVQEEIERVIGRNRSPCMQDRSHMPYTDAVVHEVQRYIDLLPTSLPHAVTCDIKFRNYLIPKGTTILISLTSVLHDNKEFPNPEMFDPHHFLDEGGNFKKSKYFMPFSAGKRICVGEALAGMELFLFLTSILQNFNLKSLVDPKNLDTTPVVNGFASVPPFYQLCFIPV
Procedure, shortened: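 Human CYP2C9 (10nM) with Luciferin-H at 100uM (its KM) in 25mM KPO4; compound preincubated 10 min at 37C, then NADPH regeneration for 60 min at 37C. Luciferin read by luminescence after detection reagent; normalized to 57uM sulphaphenazole as full inhibition.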

[5] = target: Endonuclease 4 (Escherichia coli (strain K12)) (UniProt P0A6C1); assay: Counterscreen for APE1 Inhibitors: qHTS Validation Assay for Inhibitors of Endonuclease IV (AID 1708); also: potency is read from the fitted curve at half-maximal effect; conditions: E. coli endonuclease IV, DNA cleavage fluorescence; series mostly up to 57.1 µM
Procedure, shortened: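 Cleavage of a quenched abasic-site DNA duplex (50 nM, 5'-TAMRA, 3'-BHQ-2) by 2 nM enzyme is followed as fluorescence increase. Compounds are preincubated with enzyme 15 min at room temperature before substrate addition.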

[6] = qHTS for differential inhibitors of proliferation of Plasmodium falciparum line 7G8 (AID 1815); conditions: Plasmodium falciparum 7G8 proliferation inhibition; series mostly up to 28.7 µM;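 also: parasite growth measured after three days of incubation; plate controls were vehicle wells for no effect and reference inhibitor wells for full effect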
[7] = qHTS for differential inhibitors of proliferation of Plasmodium falciparum line D10 (AID 1877); conditions: series mostly up to 28.7 µM;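 also: parasites grown with compound for 72 h before DNA staining; plate controls were vehicle wells for no effect and reference inhibitor wells for full effect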
[8] = qHTS for differential inhibitors of proliferation of Plasmodium falciparum line HB3 (AID 1886); conditions: Potency: Plasmodium falciparum HB3 proliferation inhibition; series mostly up to 28.7 µM;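 also: parasites grown with compound for 72 h before SYBR Green readout; plate controls were vehicle for no effect and reference inhibitor for full effect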
[9] = target: Ferritin light chain (Equus caballus) (UniProt P02791); assay: qHTS Validation Assay for Identification of Novel General Anesthetics (AID 2323); conditions: horse apoferritin, anesthetic-site fluorescent probe displacement; series mostly up to 76.9 µM; also: % is scaled to controls: 0 for no effect and ±100 for the full control effect
Procedure, shortened: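 10 uM horse-spleen apoferritin + 1-AMA (50% saturated, PBS); cpd pin-transferred, 10 min RT. Ex 380/Em 535 nm endpoint. Activity normalized between free 1-AMA and 1-AMA/apoferritin; 4-parameter Hill fit of concentration-response.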

[10] = target: ATP-dependent DNA helicase Q1 (Homo sapiens) (UniProt P46063); assay: qHTS Validation Assay for Inhibitors of RecQ-Like Dna Helicase 1 (RECQ1) (AID 2353); conditions: recombinant RECQ1 helicase DNA unwinding assay; series mostly up to 25.6 µM;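 also: plate controls were DMSO vehicle for no effect and enzyme-free control for full effect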
ATP-dependent DNA helicase Q1 (Homo sapiens), sequence (P46063 whole entry, looked up): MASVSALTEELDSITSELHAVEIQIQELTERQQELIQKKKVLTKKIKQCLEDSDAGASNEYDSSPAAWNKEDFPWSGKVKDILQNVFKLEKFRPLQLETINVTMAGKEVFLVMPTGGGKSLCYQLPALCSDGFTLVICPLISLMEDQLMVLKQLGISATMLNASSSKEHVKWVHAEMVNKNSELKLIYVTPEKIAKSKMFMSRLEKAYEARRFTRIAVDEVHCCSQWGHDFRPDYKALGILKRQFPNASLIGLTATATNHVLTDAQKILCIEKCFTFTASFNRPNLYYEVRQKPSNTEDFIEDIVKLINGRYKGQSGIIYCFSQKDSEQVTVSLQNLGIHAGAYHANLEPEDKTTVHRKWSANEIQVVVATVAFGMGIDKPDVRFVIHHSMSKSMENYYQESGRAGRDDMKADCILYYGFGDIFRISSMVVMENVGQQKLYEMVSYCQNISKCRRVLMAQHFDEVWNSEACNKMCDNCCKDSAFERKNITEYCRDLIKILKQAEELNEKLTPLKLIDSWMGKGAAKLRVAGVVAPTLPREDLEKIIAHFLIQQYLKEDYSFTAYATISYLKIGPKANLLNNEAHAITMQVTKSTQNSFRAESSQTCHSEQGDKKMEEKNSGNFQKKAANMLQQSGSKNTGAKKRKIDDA
Procedure, shortened: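 50 nM RECQ1T1 preincubated 15 min with compound in Tris pH 8.0 buffer with MgCl2, DTT, Tween-20 and 2.5 ug/ml poly(dI-dC); started with 200 nM TAMRA/BHQ-2 forked duplex and 2 mM ATP. Unwinding read as fluorescence (525/598 nm), two reads 2 h apart.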

[11] = Validation screen for small molecules that induce DNA re-replication in MCF 10A normal breast cells (AID 463097); conditions: MCF 10A cells, DNA re-replication phenotype imaging; series mostly up to 46.1 µM; also: 0% is about no effect; nearly all actives have a fitted effect of over 60% in size
Procedure, shortened: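 250 MCF 10A cells/well; compound pin-transferred; 48 hr, 37 C, 5% CO2; Hoechst 40 min; imaged 405/500-530 nm. Hits = more high-intensity nuclei.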

[12] = Quantitative high throughput screen for delayed death inhibitors of the malarial parasite plastid, 96 hour incubation (AID 488745); conditions: Plasmodium falciparum growth; series mostly up to 28.7 µM; also: % is scaled to controls: 0 for no effect and ±100 for the full control effect; nearly all actives have a fitted effect of over 70% in size
Procedure, shortened: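 P. falciparum carrying an integrated firefly luciferase reporter, grown in erythrocytes (2% hematocrit, 0.1% parasitemia final) in RPMI 1640/0.5% Albumax, was exposed to compound for 96 h (two generations) at 37 C, 5% CO2. Luminescence decrease indicated growth inhibition.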

[13] = Quantitative high throughput screen for delayed death inhibitors of the malarial parasite plastid, 48 hour incubation (AID 488752); conditions: Plasmodium falciparum growth; series mostly up to 28.7 µM; also: % is scaled to controls: 0 for no effect and ±100 for the full control effect; nearly all actives have a fitted effect of over 65% in size
Procedure, shortened: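 Erythrocytes infected with P. falciparum carrying an integrated firefly luciferase reporter (2% hematocrit, 0.1% parasitemia final) were exposed to compounds in RPMI 1640/0.5% Albumax for 48 h at 37 C, 5% CO2. Growth inhibition was scored as reduced luminescence.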

[14] = target: M-phase phosphoprotein 8 (Homo sapiens) (UniProt Q99549); assay: qHTS Validation Assay for Inhibitors for MPP8 Chromodomain Interactions with Methylated Histone Tails (AID 488949); conditions: AlphaScreen MPP8 binding to H3K9me3 peptide; series mostly up to 114 µM; also: potency is read from the fitted curve at half-maximal effect; nearly all actives have a fitted effect of over 55% in size
M-phase phosphoprotein 8 (Homo sapiens), sequence (Q99549 whole entry, looked up): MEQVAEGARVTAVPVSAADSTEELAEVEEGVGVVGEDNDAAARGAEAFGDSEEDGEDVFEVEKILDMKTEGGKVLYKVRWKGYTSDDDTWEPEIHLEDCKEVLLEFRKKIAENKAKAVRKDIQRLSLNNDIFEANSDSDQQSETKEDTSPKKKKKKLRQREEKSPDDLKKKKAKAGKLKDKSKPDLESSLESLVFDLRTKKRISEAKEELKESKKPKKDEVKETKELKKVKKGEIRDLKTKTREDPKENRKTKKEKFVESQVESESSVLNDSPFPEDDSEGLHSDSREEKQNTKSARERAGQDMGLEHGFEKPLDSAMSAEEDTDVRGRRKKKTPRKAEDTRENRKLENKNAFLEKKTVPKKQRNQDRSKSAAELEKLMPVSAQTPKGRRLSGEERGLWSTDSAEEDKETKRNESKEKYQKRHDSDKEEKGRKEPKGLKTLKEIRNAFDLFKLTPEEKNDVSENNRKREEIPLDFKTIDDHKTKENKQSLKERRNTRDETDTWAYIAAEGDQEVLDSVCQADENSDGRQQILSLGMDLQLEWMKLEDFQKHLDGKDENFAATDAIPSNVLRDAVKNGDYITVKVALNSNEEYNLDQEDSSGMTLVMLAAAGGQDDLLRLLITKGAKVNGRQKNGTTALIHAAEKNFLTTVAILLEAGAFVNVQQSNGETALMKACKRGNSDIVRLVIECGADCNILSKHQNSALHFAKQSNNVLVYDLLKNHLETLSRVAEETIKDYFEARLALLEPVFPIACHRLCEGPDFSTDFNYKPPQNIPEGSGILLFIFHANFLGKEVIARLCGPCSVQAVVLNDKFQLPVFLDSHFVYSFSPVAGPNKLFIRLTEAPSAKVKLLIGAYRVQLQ
Procedure, shortened: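 AlphaScreen read-out: streptavidin donor and nickel chelate acceptor beads (final 10 ug/mL), 30 min in the dark at RT. Complex of 50 nM MPP8 and 50 nM b-H3(1-18)K9me3 peptide had been exposed to compounds for 30 min beforehand.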

[15] = target: Transient receptor potential cation channel subfamily V member 1 (Homo sapiens) (UniProt Q8NER1); assay: HTS Assay for Compounds that Act as Enhancers of the Vanilloid Receptor 1 (AID 488979); conditions: TRPV1-expressing cells, enhancer of channel activity, stimulated with capsaicin at EC20; series mostly up to 41.7 µM; also: 0% is about no effect
Transient receptor potential cation channel subfamily V member 1 (Homo sapiens), sequence (Q8NER1 whole entry, looked up): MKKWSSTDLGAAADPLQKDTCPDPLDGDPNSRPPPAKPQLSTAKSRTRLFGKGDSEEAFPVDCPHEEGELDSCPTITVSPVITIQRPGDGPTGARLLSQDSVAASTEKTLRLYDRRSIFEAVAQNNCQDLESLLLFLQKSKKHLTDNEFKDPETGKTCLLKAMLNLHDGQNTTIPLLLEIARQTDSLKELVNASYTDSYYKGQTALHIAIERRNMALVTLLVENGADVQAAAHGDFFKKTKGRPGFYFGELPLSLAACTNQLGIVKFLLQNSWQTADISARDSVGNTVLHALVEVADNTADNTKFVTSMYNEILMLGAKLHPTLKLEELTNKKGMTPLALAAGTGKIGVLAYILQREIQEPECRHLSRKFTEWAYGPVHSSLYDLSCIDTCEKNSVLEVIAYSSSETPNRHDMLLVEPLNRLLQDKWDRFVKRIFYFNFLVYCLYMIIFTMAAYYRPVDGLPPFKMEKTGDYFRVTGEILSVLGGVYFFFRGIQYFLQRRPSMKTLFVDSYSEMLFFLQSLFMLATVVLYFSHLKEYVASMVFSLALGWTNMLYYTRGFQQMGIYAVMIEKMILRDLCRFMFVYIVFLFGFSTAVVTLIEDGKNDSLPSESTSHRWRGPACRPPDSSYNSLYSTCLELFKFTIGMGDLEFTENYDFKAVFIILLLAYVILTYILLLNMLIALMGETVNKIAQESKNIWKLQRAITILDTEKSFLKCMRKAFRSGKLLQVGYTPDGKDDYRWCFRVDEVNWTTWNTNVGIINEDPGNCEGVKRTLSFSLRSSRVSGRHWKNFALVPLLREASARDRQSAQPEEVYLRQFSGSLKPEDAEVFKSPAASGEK
Procedure, shortened: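 TRPV1 cells loaded with Fluo-8 calcium dye; compound added and Ca2+ signal (ex 480/em 520 nm) followed 3 min, then capsaicin at EC20 added and read 2 more min to detect enhancement.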

[16] = target: Thyrotropin receptor (Homo sapiens) (UniProt P16473); assay: qHTS Assay for Antagonists of the Thyroid Stimulating Hormone Receptor (AID 488980); conditions: TSHR-expressing cells, cAMP antagonist read-out; series mostly up to 57.5 µM; also: 0% is about no effect
Thyrotropin receptor (Homo sapiens), sequence (P16473 whole entry, looked up): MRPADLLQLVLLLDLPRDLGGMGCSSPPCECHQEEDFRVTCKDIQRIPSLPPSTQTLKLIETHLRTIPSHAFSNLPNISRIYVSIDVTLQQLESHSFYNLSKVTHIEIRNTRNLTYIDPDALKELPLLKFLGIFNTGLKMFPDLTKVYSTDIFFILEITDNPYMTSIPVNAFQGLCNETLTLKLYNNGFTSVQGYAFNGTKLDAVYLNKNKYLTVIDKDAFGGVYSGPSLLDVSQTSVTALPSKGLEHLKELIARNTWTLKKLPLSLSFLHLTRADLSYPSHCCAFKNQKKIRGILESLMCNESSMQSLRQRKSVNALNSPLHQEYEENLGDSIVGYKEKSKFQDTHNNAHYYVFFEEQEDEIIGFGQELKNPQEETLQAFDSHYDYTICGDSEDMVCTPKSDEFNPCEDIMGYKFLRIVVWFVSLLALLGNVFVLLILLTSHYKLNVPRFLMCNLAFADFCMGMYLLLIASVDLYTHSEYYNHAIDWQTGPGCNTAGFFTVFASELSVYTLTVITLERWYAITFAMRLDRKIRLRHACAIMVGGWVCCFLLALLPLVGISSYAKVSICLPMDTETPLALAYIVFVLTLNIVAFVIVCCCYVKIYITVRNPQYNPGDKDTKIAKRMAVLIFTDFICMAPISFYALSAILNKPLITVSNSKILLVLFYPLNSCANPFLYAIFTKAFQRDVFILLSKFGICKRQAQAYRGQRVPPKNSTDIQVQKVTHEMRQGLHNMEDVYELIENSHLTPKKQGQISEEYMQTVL
Procedure, shortened: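 TSHR-HEK293 cells; 70 uM RO 20-1724 PDE inhibitor; compound + EC80 TSH (4 nM final); anti-cAMP cryptate antibody/cAMP-d2 in lysis buffer, 30 min RT; HTRF 665/620 nm read.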

[17] = target: Tyrosyl-DNA phosphodiesterase 1 (Homo sapiens) (UniProt Q9NUW8); assay: Confirmation Assay for Inhibitors of Tyrosyl-DNA Phosphodiesterase (TDP1) (AID 489007); conditions: recombinant human TDP1 enzymatic activity, dose-response; also: potency is read from the fitted curve at half-maximal effect; nearly all actives have a fitted effect of over 40% in size
Tyrosyl-DNA phosphodiesterase 1 (Homo sapiens), sequence (Q9NUW8 whole entry, looked up): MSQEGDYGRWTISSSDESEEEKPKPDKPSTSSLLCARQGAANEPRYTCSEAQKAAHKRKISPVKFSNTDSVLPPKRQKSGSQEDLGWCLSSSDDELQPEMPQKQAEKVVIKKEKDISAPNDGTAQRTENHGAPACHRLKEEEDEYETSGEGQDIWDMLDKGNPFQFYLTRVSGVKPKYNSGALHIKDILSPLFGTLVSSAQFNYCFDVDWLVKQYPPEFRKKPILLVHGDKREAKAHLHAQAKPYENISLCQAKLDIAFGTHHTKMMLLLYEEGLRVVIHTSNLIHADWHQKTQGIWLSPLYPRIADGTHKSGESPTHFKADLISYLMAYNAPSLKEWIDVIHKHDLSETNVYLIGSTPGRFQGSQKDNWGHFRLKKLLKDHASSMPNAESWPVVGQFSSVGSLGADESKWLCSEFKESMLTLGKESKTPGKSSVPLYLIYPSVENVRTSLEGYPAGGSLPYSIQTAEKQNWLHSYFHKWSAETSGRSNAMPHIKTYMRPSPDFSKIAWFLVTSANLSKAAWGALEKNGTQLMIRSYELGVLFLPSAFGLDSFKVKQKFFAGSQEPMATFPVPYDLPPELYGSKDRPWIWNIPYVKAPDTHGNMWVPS
Procedure, shortened: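 Recombinant E. coli-expressed Tdp1 (1 nM final) was preincubated with compounds 15 min at room temperature, then reacted 5 min with 15 nM 5'-biotin/3'-phosphotyrosine-FITC DNA substrate; cleavage read as loss of AlphaScreen signal (10 ug/ml beads, 10 min).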

[18] = target: Thyrotropin-releasing hormone receptor (Homo sapiens) (UniProt P34981); assay: qHTS for Small Molecule Agonists and Allosteric Enhancers of Human TRH Receptor: Validation Screen for Agonists (AID 493127;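 active = calcium activation more than 3 SD above the typical response in the agonist read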;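 also: intracellular calcium rise by fluo-8 fluorescence before TRH EC20 addition; 0% is about no effect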); conditions: TRH receptor agonist cell assay; at 2 µM; stronger effect = higher value
Thyrotropin-releasing hormone receptor (Homo sapiens), sequence (P34981 whole entry, looked up): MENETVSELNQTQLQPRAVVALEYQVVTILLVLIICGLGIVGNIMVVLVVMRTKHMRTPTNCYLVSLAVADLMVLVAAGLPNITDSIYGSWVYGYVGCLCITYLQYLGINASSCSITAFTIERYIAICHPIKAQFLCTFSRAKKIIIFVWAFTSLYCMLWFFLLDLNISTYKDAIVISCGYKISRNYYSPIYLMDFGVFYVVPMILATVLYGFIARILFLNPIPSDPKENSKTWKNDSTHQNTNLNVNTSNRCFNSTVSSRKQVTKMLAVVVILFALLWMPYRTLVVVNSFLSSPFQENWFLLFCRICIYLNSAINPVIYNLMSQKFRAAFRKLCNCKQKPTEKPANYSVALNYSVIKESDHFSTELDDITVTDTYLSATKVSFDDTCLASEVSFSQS
Procedure, shortened: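 TRHR-expressing cells were plated overnight in serum-containing medium, then loaded with fluo-8 calcium dye at room temperature for 30 min–1.5 h. After a 10 s baseline, compound was pin-transferred and calcium fluorescence (ex 480/em 530) read kinetically for agonist response.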

[19] = target: Galactokinase (Homo sapiens) (UniProt P51570); assay: qHTS Validation Assay for Inhibitors of Human Galactokinase (GALK) (AID 493189); conditions: purified human GALK enzyme activity, qHTS 7-point titration; series mostly up to 57.5 µM; also: 0% is about no effect
Galactokinase (Homo sapiens), sequence (P51570 whole entry, looked up): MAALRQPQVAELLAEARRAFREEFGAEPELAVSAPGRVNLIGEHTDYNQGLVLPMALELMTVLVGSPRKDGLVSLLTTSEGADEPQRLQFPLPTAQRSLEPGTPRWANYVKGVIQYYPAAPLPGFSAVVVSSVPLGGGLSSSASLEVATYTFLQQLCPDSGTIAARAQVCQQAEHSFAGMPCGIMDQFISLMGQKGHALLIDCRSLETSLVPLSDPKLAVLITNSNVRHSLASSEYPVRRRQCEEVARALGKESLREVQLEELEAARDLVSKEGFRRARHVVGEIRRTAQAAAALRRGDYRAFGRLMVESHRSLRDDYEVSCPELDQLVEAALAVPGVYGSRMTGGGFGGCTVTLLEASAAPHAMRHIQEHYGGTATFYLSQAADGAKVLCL
Procedure, shortened: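 Luminescence from leftover ATP (Kinase-Glo Plus, 10 min) served as read-out after a 1 h room-temperature reaction of 5 nM GALK, 100 uM galactose and 35 uM ATP at pH8.0.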

[20] = Validation screen for small molecules that induce DNA re-replication in SW480 colon adenocarcinoma cells (AID 504364); conditions: DNA re-replication phenotype (high-content imaging); series mostly up to 46.1 µM; also: 0% is about no effect
Procedure, shortened: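 SW480 cells seeded at 250 per well were exposed to compound or DMSO for 48 hr at 37 C, 5% CO2, then stained with Hoechst for 40 min. DNA content per nucleus was imaged (405 nm ex, 500-530 nm em).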

O=C(Nc1cc(C(=O)Nc2ccc(S(=O)(=O)O)cc2S(=O)(=O)O)cc(C(=O)Nc2ccc(S(=O)(=O)O)cc2S(=O)(=O)O)c1)Nc1cc(C(=O)Nc2ccc(S(=O)(=O)O)cc2S(=O)(=O)O)cc(C(=O)Nc2ccc(S(=O)(=O)O)cc2S(=O)(=O)O)c1
active: activity, negative = inhibition [3] -91.7% | Potency [4] 7.94 µM | Potency [5] 6.31 µM | Potency [14] 6.31 µM | Potency [17] 316 nM and 1.26 µM
inactive: activity change, negative = inhibition [1] 5.96% | activity change, negative = inhibition [2] 1.34% | Potency [6] | Potency [7] | Potency [8] | outcome [9] | Potency [10] | Potency [11] | Potency [12] | Potency [13] | outcome [15] | outcome [16] | activation [18] 0.312% | outcome [19] | outcome [20]
